CHX counter: Cycloheximide Counterscreen for Small Molecule Inhibitors of Shiga Toxin. cell reporter, cycloheximide protein synthesis inhibition counterscreen. max response, %. 12% of 300,000 active. AID 2314, 2010; in the data active = max response mostly above about 13%, no sharp cut-off; inactive = mostly below about 14%; also: read at 38.3 µM for the half of the compounds with a filed dose; 0% is about no effect
Marburg entry inh: qHTS for inhibitors of binding or entry into cells for Marburg Virus. Marburg virus pseudotyped entry inhibition, cell reporter. Potency, µM (highest dose often 37.8 µM), for the others: top-dose activity change, negative = inhibition, usual class: inhibitors. 1.8% of 300,000 active; calls by dose curve; tested in HEK293 cells; also: potency is read from the fitted curve at half-maximal effect; % is scaled to controls: 0 for no effect and ±100 for the full control effect
LASV entry inh: qHTS for Inhibitors of binding or entry into cells for Lassa Virus; Lassa virus pseudotype entry inhibition, cell reporter; 1.2% of 300,000 active; Potency, µM (doses to about 37.9 µM), for inactives: at the highest dose activity change, negative = inhibition, hits mostly inhibitors; calls by dose curve; tested in HEK293 cells; also: potency is read from the fitted curve at half-maximal effect; % is scaled to controls: 0 for no effect and ±100 for the full control effect; nearly all actives have a fitted effect of over 50% in size
Shiga toxin inh: A qHTS for Small Molecule Inhibitors of Shiga Toxin; AID 2315, 2010; inhibition, % at 38.7 µM; Vero cells, Shiga toxin protein synthesis inhibition reporter; 9.2% of 290,000 active; in the data active = inhibition mostly above about 28%, no sharp cut-off; inactive = mostly below about 43%; also: 0% is about no effect
* = called active by the depositor; ? = inconclusive; nt = no result given; + = active, no number; [ ] = dose if it differs, or a comment. The list is not random: actives were taken first. Their share in the collection is about 12%.

SMILES | CHX counter | Marburg entry inh | LASV entry inh | Shiga toxin inh
O=C(N/N=C/C(Cl)=C\c1ccccc1)c1cccs1 | 51.2* | ? | ? | 81.3*
O=c1[nH]c(O)c(N=Nc2ccc3c(c2)OCCO3)c(=O)[nH]1 | 31.8* | ? | ? | 88.1*
COc1ccc(OC)c(Cc2nnc(CCC(=O)N3CCN(C4CCCC4)CC3)o2)c1 | 40.2* | 29.9% | 20.1% | 99.1*
N#Cc1ccc(NC(=O)CCc2nc3ccccc3s2)cc1 | 8.5 | 0.6% | -2.4% | 10.1
CC(C)c1ccc(NC(=O)[C@@H]2CCC(=O)N2C2OC(=O)c3ccccc32)cc1 (stereo partly specified) | 28.1* | nt | nt | 38.2
CCC1Oc2ccccc2C(=O)N(CC(=O)c2ccc3c(c2)OCCO3)C1=O (stereo unspecified) | 34.1* | ? | -0.1%[46.1 µM] | 46.1
Cc1cc(O)c(C(=O)/C=C/c2ccccc2Br)c(=O)o1 | 20.2* | 13.7%[46.1 µM] | ? | nt
CCOCCn1ccc2c(OCC(=O)Nc3cccc([N+](=O)[O-])c3)cccc2c1=O | nt | nt | 11.9%[46.1 µM] | nt
Cc1ccc(/C=C2\C(=O)Nc3ccccc32)o1 | 17.5* | 19.9% | -7.9% | 21.1
CCn1nnc(NC(=O)c2cccc(-c3cc4ccccc4oc3=O)c2)n1 | 40.5* | ? | 5.7% | 73.0*
O=c1[nH]c(=S)[nH]c(O)c1N=Nc1ccc2c(c1)OCCO2 | 23.4* | 11.2µM* | ? | 27.4*
COc1ccc(NC(=O)NC2(C(=O)N3CCOCC3)CCCCC2)cc1 | 21.8* | 2.0%[46.1 µM] | 12.0% | 13.9
CN(C)c1ccc(/C=N/NC(=O)c2ccc3c(c2)OCCO3)cc1 | 34.3* | nt | nt | 48.4*
Cc1cc(N2C(=O)C(O)=C(C(=O)c3cc4ccccc4o3)C2c2ccc(Br)cc2)no1 (stereo unspecified) | 42.2* | nt | nt | 22.8
O=C1N=C(N2CCCC2)S/C1=C\c1ccccc1 | 6.4 | ? | -4.0% | 39.2
CCCCNC(=O)c1ccc2c(c1)ncn2C1CCCCC1 | 11.8 | 7.3% | 13.9% | -4.2
Clc1ccc(CN2CCCCCCC2)cc1Cl | 7.3 | 11.3% | -6.3% | -1.7
COC(=O)c1ccccc1NC(=O)Nc1cc(C)ccn1 | 1.7 | nt | nt | -4.8
C=Cc1ccc(Cn2c(=O)n(C)c(=O)c3sccc32)cc1 | -3.7 | ? | -31.9%[46.1 µM] | 1.0
Cc1nc(N2CCCCC2)c2c(C)c(C(=O)Nc3ccc4c(c3)OCCO4)sc2n1 | 17.4* | nt | nt | 24.5
O=C(c1ccco1)N1CCN=C1SCc1ccc(F)cc1 | -4.8 | nt | nt | -5.1
O=C(CSc1nc2ccccc2[nH]1)Nc1c(F)cccc1F | 8.4 | -25.1%[46.1 µM] | ? | 10.5
Cc1nc(NC(=O)CCc2ccccc2)ccc1Br | 32.4* | -12.2% | -22.2% | 137.5*
Cc1ccc(/C=C2/C(=O)NC(=O)N(C)C2=O)cc1 | -1.9 | ? | 1.3% | 12.8
CNC(=O)C1CCC(Cn2c(=O)[nH]c3ccsc3c2=O)CC1 (stereo unspecified) | nt | nt | 3.1%[46.1 µM] | nt
SMILES | CHX counter | Marburg entry inh | LASV entry inh | Shiga toxin inh
CC(=O)N1CCc2nc3sc(C(=O)c4ccc(F)cc4)c(N)c3c(C(F)(F)F)c2C1 | nt | -28.1%[46.1 µM] | ? | nt
CC(=O)NCCC(=O)Nc1nc(-c2c[nH]c3ccccc23)cs1 | -3.2 | 7.4%[46.1 µM] | ? | 24.2
Cc1ccc(S(=O)(=O)N2CC(=O)Nc3ccccc32)c(C)c1NS(C)(=O)=O | -6.3 | 5.5%[46.1 µM] | 1.3%[46.1 µM] | -16.5
Cc1cccc2nc(-c3cccc(NS(=O)(=O)c4ccccc4)c3)cn12 | nt | -11.0%[46.1 µM] | 0.0%[46.1 µM] | nt
CCOc1ccc(CCNC(=O)COC(=O)c2nc3nc(C)cc(C)n3n2)cc1OCC | 1.1 | 1.0% | 16.5% | -19.1
O=C(Nc1ccc(N2CCOCC2)c(F)c1)c1ccncc1 | 17.9* | -1.3% | 0.0% | 60.8*
CCCCCCCSc1nnc(-c2ccccc2N)c(=O)[nH]1 | -0.3 | -18.2%[14.2 µM] | ? | 20.8
CCc1ccc(C(=O)c2cn(CC(=O)Nc3ccc(Cl)cc3)c3cc4c(cc3c2=O)OCO4)cc1 | nt | 4.47µM* | ? | nt
COc1ccc(Nc2ncnc3c2c(C)c(C)n3CCO)cc1 | 47.5* | nt | nt | 72.5*
Cc1cc(C)c2c(N)c(C(=O)Nc3ncc(C)s3)sc2n1 | -7.0 | 0.501µM* | 0.199µM* | -15.2
CN(C)c1ccc(C2CC(c3cccc(NS(C)(=O)=O)c3)=NN2C(=O)c2ccccc2)cc1 (stereo unspecified) | -0.7 | ? | ? | 18.4
COc1ccc(-c2csc(-c3ccc(O)cc3)n2)cc1 | 51.7* | nt | nt | 73.1*
CC(=O)N1N=C(c2ccc(C)cc2)CC1c1ccco1 (stereo unspecified) | 13.1* | ? | -12.0%[46.1 µM] | 34.7
CCN(CC)C(=O)c1ccc(N2C(=O)C3CC=C(Cl)CC3C2=O)cc1 (stereo unspecified) | -2.2 | -16.1%[46.1 µM] | 4.5% | -9.0
CCOCCCNC1=C(Cl)C(=O)c2ccccc2C1=O | 36.0* | nt | nt | 72.0*
C/C(CCC(=O)OC[C@H]1O[C@H](C#Cc2ccccc2)C=C[C@@H]1Oc1ccc(C)cc1)=N\OC[C@@H](O)COCc1ccco1 | nt | -9.6%[14.2 µM] | nt | nt
O=C(NCC(=O)N1CCN(c2ccccc2)CC1)c1cccs1 | 22.1* | nt | nt | 20.6
c1ccc(CCNc2nnnn2-c2ccccc2)cc1 | 23.9* | 9.8% | -3.3% | 30.1
Nc1cc(N)nc(SCc2ccccc2)n1 | 40.8* | ? | ? | 53.2*
Oc1cccc(NC(=S)Nc2ccc(SC(F)F)cc2)c1 | 21.3* | ? | 3.6% | 20.2
Cc1ccc(C(=O)CC2(O)C(=O)N(CCc3ccccc3)c3ccc(Cl)cc32)cc1 (stereo unspecified) | nt | -16.2%[46.1 µM] | ? | nt
O=S(=O)(/N=C(/Nc1cccc2ccccc12)c1ccccc1)c1ccc(F)cc1 | 0.5 | nt | nt | 7.8
O=C(COC(=O)c1ccccc1O)Nc1cc([N+](=O)[O-])ccc1Cl | -2.8 | nt | nt | -9.6
Clc1ccccc1CN1CCN(/N=C/C=C/c2ccco2)CC1 | 26.4* | nt | nt | 58.1*
COc1ccccc1C=NN=C(NN=Cc1ccccc1OC)NN=Cc1ccccc1OC | nt | ? | 12.6µM* | nt
SMILES | CHX counter | Marburg entry inh | LASV entry inh | Shiga toxin inh
CCc1nnc(NC(=O)c2ccc3c(=O)n4c(nc3c2)CCCCC4)s1 | 0.8 | -3.5% | 1.3% | -9.1
c1ccc(-c2csc(N3CCCCCC3)n2)cc1 | 33.4* | ? | 0.8% | +
CCN(CC)CCNC(=O)c1ccc2c(c1)ncn2C1CCCCC1 | -0.9 | 1.8% | 2.6% | -9.3
CN1CCC(=NNC(=O)C(=O)Nc2ccccc2)CC1 | 24.0* | 3.9% | 0.6% | 25.4*
Cc1ccc(OCc2cc(C(=O)NCCn3cccn3)no2)cc1C | 22.2 | nt | nt | 48.3*
COc1cc(/C=C/c2ccc3cccc([N+](=O)[O-])c3n2)ccc1OCC#N | 15.7 | ? | ? | -6.2
CCOc1ccc(/C=C/C(=O)c2c(O)cc(C)oc2=O)cc1 | 42.3* | -20.0%[46.1 µM] | -14.1%[46.1 µM] | 56.7*
COC(=O)c1ccc(NS(=O)(=O)N(C)C)cc1 | -1.8 | -1.6% | 4.9% | -12.7
Cc1nnc(NC(=O)c2ccc(S(=O)(=O)C(F)F)cc2)s1 | 27.2* | nt | nt | 36.4
Cc1ccc(C(=O)NCC(=O)OCC(=O)c2cc(C)n(Cc3ccco3)c2C)cc1 | 8.5 | 19.0% | -10.5% | -6.7

Screening data as filed in PubChem BioAssay.
